Source: PubChem BioAssay (NCI)
About 83,000 compounds went through this panel and 20% of them were active in at least one assay; those are over-represented in the sample as a whole.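 For each line, cells grew in 96-well plates with the test compound present at a single concentration for 48 hours.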 Unmarked numbers belong to inactive results. Calls of active or inactive are those of the source. Rule for the calls: active = growth percent below 10; inactive = the rest.

Legend:
Assay in all cases: NCI-60 one-dose screen, 48 h (100 = growth as untreated, 0 = no growth, -100 = all killed)
Conditions in all cases: 10 µM unless noted
NCI-H23 lung = test system: NCI-H23 lung
NCI-H226 lung = test system: NCI-H226 lung
NCI-H322M lung = test system: NCI-H322M lung
HOP-62 NSCLC = test system: HOP-62 NSCLC
NCI-H460 lung = test system: NCI-H460 lung
HOP-92 NSCLC = test system: HOP-92 NSCLC
NCI-H522 lung = test system: NCI-H522 lung
A549/ATCC NSCLC = test system: A549/ATCC NSCLC
786-0 renal = test system: 786-0 renal
COLO 205 colon = test system: COLO 205 colon
K-562 leukemia = test system: K-562 leukemia
MALME-3M melanoma = test system: MALME-3M melanoma
MDA-MB-231 breast = test system: MDA-MB-231 breast
RXF 393 renal = test system: RXF 393 renal
SF-268 CNS = test system: SF-268 CNS
SF-295 CNS = test system: SF-295 CNS
SF-539 CNS = test system: SF-539 CNS
UACC-257 melanoma = test system: UACC-257 melanoma
M14 melanoma = test system: M14 melanoma
DU-145 prostate = test system: DU-145 prostate

SMILES: O=C(Nc1ccc(Br)cc1)c1cc(Br)cc(Br)c1O
- growth (NCI-H23 lung): -14.1% (active)
- growth (NCI-H226 lung): 10.6%
- growth (NCI-H322M lung): 13.7%
- growth (HOP-62 NSCLC): -4.33% (active)
- growth (NCI-H460 lung): -25.3% (active)
- growth (HOP-92 NSCLC): -30.7% (active)
- growth (NCI-H522 lung): -3.18% (active)
- growth (A549/ATCC NSCLC): 6.64% (active)
- growth (786-0 renal): -12.3% (active)
- growth (COLO 205 colon): 102%
- growth (K-562 leukemia): 96.9%
- growth (MALME-3M melanoma): -12% (active)
- growth (MDA-MB-231 breast): -22.4% (active)
- growth (RXF 393 renal): -9.8% (active)
- growth (SF-268 CNS): 32.3%
- growth (SF-295 CNS): -8.2% (active)
- growth (SF-539 CNS): 8.02% (active)
- growth (UACC-257 melanoma): -17.1% (active)
- growth (M14 melanoma): 1.78% (active)

SMILES: O=NNc1ccccn1
- growth (NCI-H23 lung): 79.4%
- growth (NCI-H226 lung): 91.1%
- growth (NCI-H322M lung): 126%
- growth (HOP-62 NSCLC): 90.3%
- growth (NCI-H460 lung): 41.7%
- growth (HOP-92 NSCLC): 92.1%
- growth (NCI-H522 lung): 64.3%
- growth (A549/ATCC NSCLC): 95.1%
- growth (786-0 renal): 106%
- growth (COLO 205 colon): 95.8%
- growth (DU-145 prostate): 5.33% (active)
- growth (K-562 leukemia): 77.7%
- growth (MDA-MB-231 breast): 91.2%
- growth (RXF 393 renal): 83.8%
- growth (SF-268 CNS): 91.1%
- growth (SF-295 CNS): 96%
- growth (SF-539 CNS): 94.3%
- growth (UACC-257 melanoma): 94.9%
- growth (M14 melanoma): 87.3%

SMILES: Cc1ccc(C(=O)NCCCOc2ccc(N3C(N)=NC(N)=NC3(C)C)cc2Cl)cc1S(=O)(=O)F
- growth (NCI-H23 lung): 84.4%
- growth (NCI-H226 lung): 91.9%
- growth (NCI-H322M lung): 92.5%
- growth (HOP-62 NSCLC): 94.7%
- growth (NCI-H460 lung): 46.2%
- growth (HOP-92 NSCLC): 69.1%
- growth (NCI-H522 lung): 78.3%
- growth (A549/ATCC NSCLC): 77.5%
- growth (786-0 renal): 91%
- growth (COLO 205 colon): 87.7%
- growth (DU-145 prostate): 126%
- growth (MALME-3M melanoma): 70.4%
- growth (MDA-MB-231 breast): 98.6%
- growth (SF-268 CNS): 54.3%
- growth (SF-295 CNS): 111%
- growth (SF-539 CNS): 54.1%
- growth (M14 melanoma): 76.7%

SMILES: COc1ccc(/C=C/c2cc(OC)c(OC)c(OC)c2)cc1NC(=O)/C=C/c1ccc(F)cc1
- growth (NCI-H23 lung): 6.1% (active)
- growth (NCI-H226 lung): 36.6%
- growth (NCI-H322M lung): 55.5%
- growth (HOP-62 NSCLC): 24.9%
- growth (NCI-H460 lung): 14.6%
- growth (HOP-92 NSCLC): 93.1%
- growth (NCI-H522 lung): -8.36% (active)
- growth (A549/ATCC NSCLC): 38%
- growth (786-0 renal): 37.8%
- growth (COLO 205 colon): -26.3% (active)
- growth (DU-145 prostate): 10.1%
- growth (MALME-3M melanoma): 42.7%
- growth (MDA-MB-231 breast): 56.1%
- growth (RXF 393 renal): -19.1% (active)
- growth (SF-268 CNS): 45.2%
- growth (SF-295 CNS): -2.11% (active)
- growth (SF-539 CNS): -0.885% (active)
- growth (UACC-257 melanoma): 59.3%
- growth (M14 melanoma): 13.4%

SMILES: Cc1ccc(S(=O)(=O)F)cc1C(=O)O
- growth (NCI-H23 lung): 96.5%
- growth (NCI-H226 lung): 95.8%
- growth (NCI-H322M lung): 77.6%
- growth (HOP-62 NSCLC): 97.7%
- growth (NCI-H460 lung): 111%
- growth (HOP-92 NSCLC): 118%
- growth (NCI-H522 lung): 85.8%
- growth (A549/ATCC NSCLC): 98.3%
- growth (COLO 205 colon): 103%
- growth (DU-145 prostate): 104%
- growth (K-562 leukemia): 109%
- growth (MALME-3M melanoma): 86.8%
- growth (MDA-MB-231 breast): 107%
- growth (SF-268 CNS): 101%
- growth (SF-295 CNS): 95.1%
- growth (SF-539 CNS): 94%
- growth (UACC-257 melanoma): 93.3%

SMILES: C=CCCCCCCCCC(=O)[O-].C=CCCCCCCCCC(=O)[O-].[Zn+2]
- growth (NCI-H23 lung): 96.9%
- growth (NCI-H226 lung): 115%
- growth (NCI-H322M lung): 103%
- growth (HOP-62 NSCLC): 119%
- growth (NCI-H460 lung): 106%
- growth (HOP-92 NSCLC): 72.5%
- growth (NCI-H522 lung): 119%
- growth (A549/ATCC NSCLC): 101%
- growth (786-0 renal): 97.2%
- growth (COLO 205 colon): 127%
- growth (DU-145 prostate): 114%
- growth (K-562 leukemia): 92%
- growth (MALME-3M melanoma): 108%
- growth (SF-268 CNS): 106%
- growth (SF-295 CNS): 97.7%
- growth (SF-539 CNS): 97.9%
- growth (UACC-257 melanoma): 98.5%
- growth (M14 melanoma): 107%

SMILES: CC(=O)O[C@H]1CC[C@]2(C)[C@H]3CC[C@]4(C)[C@@H](OC(C)=O)CC[C@H]4[C@@H]3[C@@H](C)[C@]2(O)C1
- growth (NCI-H23 lung): 111%
- growth (NCI-H226 lung): 104%
- growth (NCI-H322M lung): 106%
- growth (HOP-62 NSCLC): 105%
- growth (NCI-H460 lung): 116%
- growth (HOP-92 NSCLC): 108%
- growth (NCI-H522 lung): 94.8%
- growth (A549/ATCC NSCLC): 114%
- growth (786-0 renal): 103%
- growth (COLO 205 colon): 104%
- growth (DU-145 prostate): 107%
- growth (K-562 leukemia): 85.1%
- growth (MDA-MB-231 breast): 108%
- growth (RXF 393 renal): 114%
- growth (SF-268 CNS): 112%
- growth (SF-539 CNS): 99.6%
- growth (UACC-257 melanoma): 127%
- growth (M14 melanoma): 109%

SMILES: CCc1ccccc1[C@@H]1C[C@]2(C)CCO[C@@H]2OO1
- growth (NCI-H23 lung): 104%
- growth (NCI-H226 lung): 102%
- growth (NCI-H322M lung): 105%
- growth (HOP-62 NSCLC): 98.2%
- growth (NCI-H460 lung): 107%
- growth (HOP-92 NSCLC): 92.7%
- growth (NCI-H522 lung): 104%
- growth (A549/ATCC NSCLC): 96.8%
- growth (786-0 renal): 101%
- growth (COLO 205 colon): 118%
- growth (DU-145 prostate): 105%
- growth (MALME-3M melanoma): 110%
- growth (MDA-MB-231 breast): 103%
- growth (RXF 393 renal): 112%
- growth (SF-268 CNS): 98.3%
- growth (SF-295 CNS): 101%
- growth (SF-539 CNS): 111%
- growth (UACC-257 melanoma): 96.7%
- growth (M14 melanoma): 104%

SMILES: O=C(O)C(Cl)(Cl)C(F)(F)F
- growth (NCI-H23 lung): 100%
- growth (NCI-H226 lung): 106%
- growth (NCI-H322M lung): 106%
- growth (HOP-62 NSCLC): 111%
- growth (NCI-H460 lung): 102%
- growth (HOP-92 NSCLC): 95.1%
- growth (NCI-H522 lung): 102%
- growth (A549/ATCC NSCLC): 106%
- growth (786-0 renal): 99.1%
- growth (COLO 205 colon): 124%
- growth (DU-145 prostate): 108%
- growth (MALME-3M melanoma): 105%
- growth (MDA-MB-231 breast): 102%
- growth (SF-268 CNS): 99.3%
- growth (SF-295 CNS): 99.9%
- growth (SF-539 CNS): 102%
- growth (UACC-257 melanoma): 105%
- growth (M14 melanoma): 105%
